NS1 inh: blocks influenza NS1 protein function; actives 0.4% (n = 270,000); Potency, µM (series often up to 46.1 µM); calls by dose curve; further: actives are rising curves; nearly all actives have a fitted effect of over 50% in size
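S. cerevisiae expressing influenza A NS1, grown in glucose, washed, then diluted 1:100 into pH 6.0 -URA galactose medium with 23 nl compound. Growth recovery read as OD600; NS1-free strain serves as control.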
AMA1-RON2 inh: inhibitors of Plasmodium falciparum AMA1-RON2 interaction; AlphaScreen AMA1-biotinylated RON2 peptide binding; AID 720542; Potency, µM (series often up to 58.2 µM), actives largely listed as inhibitors; actives 0.2% (n = 360,000); further: nearly all actives have a fitted effect of over 45% in size
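AMA1 (3D7) with his tag at 25 nM final met compounds first, then biotinylated RON2 peptide at 25 nM; detection used donor plus acceptor beads, 10 µg/mL apiece, read by AlphaScreen after 30 min at room temperature.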
Pf growth 96h: P. falciparum growth inhibition at 96 hours | P. falciparum luciferase reporter growth, 96 h | actives 6.9% (n = 320,000) | Potency, µM (doses to about 28.7 µM), actives largely listed as inhibitors
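96 h incubation, 37 C, 5% CO2, of luciferase-reporter P. falciparum-infected RBCs (2% hematocrit, 0.05% parasitemia final) with test compounds; endpoint luminescence.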
Pf growth 48h: inhibits P. falciparum growth in the first generation, 48 h. P. falciparum luciferase growth in erythrocytes, 48 h. Potency, µM (top dose mostly 28.7 µM), most hits filed as inhibitors. AID 504832. actives 5.9% (n = 310,000)
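Growth was read as firefly luciferase luminescence after a 48 h, 37 C, 5% CO2 exposure of compounds to reporter-bearing P. falciparum cultures (0.1% parasitemia, 2% hematocrit final) in Albumax-supplemented RPMI 1640.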
Sm TGR inh: blocks Schistosoma mansoni thioredoxin glutathione reductase; actives 3% (n = 360,000); Q962Y6; Potency, µM (titrated, usually from 114 µM), actives largely listed as inhibitors; purified TGR, DTNB reduction, TNB absorbance 405 nm; AID 485364; further: nearly all actives have a fitted effect of over 60% in size
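TGR 20 nM + NADPH 100 uM (dispensed conc.), cpd preinc 15 min RT; start with NADPH (500 uM addition) then DTNB (15 mM addition). Kinetic TNB absorbance, 405 nm filter. Four-parameter Hill fit across titration.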
Large screens that a line does not name were inactive. An excerpt weighted towards active compounds, which were near 11% of everything screened. Unless noted, the call rests on the fitted dose curve; in most records, active means well fitted curve in the direction sought with a large enough effect; inconclusive means small, poorly fitted or top-dose-only effect, or another doubt; inactive means no such curve, though single readings can be large; an effect the other way counts as inactive or inconclusive.

O=S(=O)(/C(=C/c1ccc(C(F)(F)F)cc1)c1nc2ccccc2[nH]1)c1ccccc1	Pf growth 96h 1.7µM, Pf growth 48h 4.1µM, Sm TGR inh 18µM
O=C(O)/C=C/C(=O)c1ccc(O)cc1	Pf growth 96h 0.928µM, Pf growth 48h inconclusive, Sm TGR inh 3.16µM
CCN(CC(=O)NCc1ccc(F)cc1)C(=O)CN1CCN(c2ccc(OC)cc2)CC1	AMA1-RON2 inh inconclusive
COc1ccc(OC)c(-n2c(=S)[nH]c3cc(C(=O)N(C)Cc4ccccc4)ccc3c2=O)c1	Pf growth 96h 9.3µM, Pf growth 48h inconclusive (no result: NS1 inh)
O=C(c1cc(-c2cccs2)on1)N1CCN(C(c2ccccc2)c2ccccc2)CC1	Pf growth 48h 6.6µM
COc1ccccc1Nc1nnc(SCC(=O)Nc2nc(-c3ccc(F)cc3)cs2)s1	NS1 inh inconclusive, Pf growth 96h 13µM
COCCNC(=S)N/N=C/c1ccc(OCc2ccc(C(=O)OC)cc2)c(OC)c1	none
COc1ccc(CNC(=S)N2CCN(S(=O)(=O)c3cccc(F)c3)CC2)cc1	Pf growth 96h 3.3µM, Pf growth 48h inconclusive
CCc1ccccc1NC(=O)CCN1C(=O)C2C3CCC(C3)C2C1=O (centres undefined)	none (no result: NS1 inh)
O=C(Cn1ncc(Cl)c(Cl)c1=O)NC1CCS(=O)(=O)C1 (centres undefined)	Sm TGR inh 6.3µM
Cc1noc(C)c1S(=O)(=O)N1CCN(S(=O)(=O)c2ccccc2C#N)CC1	none
C/C(CC1CC(COCC(C)C)OC1=O)=N\Nc1nc(-c2ccccc2)cs1 (centres undefined)	Pf growth 96h inconclusive, Pf growth 48h inconclusive, Sm TGR inh 56µM
Cc1ccc(C(=O)Nc2cccc(-c3cn4ccccc4n3)c2)cc1	Pf growth 96h 13µM
O=C(NNC(=S)Nc1ccc(Br)cc1)c1ccccc1	Pf growth 96h inconclusive
O=C(c1ccc(-n2cccn2)cc1)N1CCc2ccccc2C1	none
CCN(CC)S(=O)(=O)c1cc(NC(=O)C(C)N2CCN(Cc3ccc4c(c3)OCO4)CC2)ccc1C (centres undefined)	Pf growth 96h inconclusive, Pf growth 48h inconclusive
COc1ccc(NC(=O)c2cc(=O)c3cc(C)cc(C)c3o2)cc1	none (no result: NS1 inh, AMA1-RON2 inh, Pf growth 96h, Pf growth 48h)
CCc1ccccc1NC(=S)N(CCN1CCOCC1)Cc1ccccc1F	Pf growth 96h 10µM
O=C(NNC(=O)c1ccccc1Br)c1ccc(Cl)cc1	none
CC(/C=C/c1ccco1)=N/NC(=O)CNc1ccccc1C	Pf growth 96h inconclusive, Sm TGR inh 35µM (no result: NS1 inh)
Cc1ccc(C2CC(c3ccccc3Cl)n3nc(N)nc3N2)cc1 (centres undefined)	none (no result: Pf growth 48h)
COc1cc2c(cc1OC)-c1cc(Nc3ccc(N(C)C)cc3)nc(=O)n1CC2	AMA1-RON2 inh inconclusive, Pf growth 96h inconclusive, Pf growth 48h inconclusive
COc1ccc(C(C(C(=O)c2ccco2)N2CCOCC2)N2CCOCC2)cc1 (centres undefined)	Sm TGR inh 44.7µM
COc1cc(NC(=O)c2ccc(Br)o2)ccc1NC(=O)c1ccccc1Cl	NS1 inh inconclusive, Pf growth 48h 10µM (no result: Pf growth 96h)
CCCOc1ccc(C(=O)NCC(C)(C)N2CCOCC2)cc1	none (no result: NS1 inh)
COc1ccc(C2SCC(=O)N2Cc2ccccc2)cc1 (centres undefined)	none
O=[N+]([O-])c1cc(CN2CCOCC2)c2cccnc2c1O	Pf growth 48h 4.15µM, Sm TGR inh 35.5µM (no result: NS1 inh)
O=C(Nc1ccc2oc(-c3ccncc3)nc2c1)c1ccccc1	none (no result: NS1 inh)
COCCCNC(=O)c1sc2nc3n(c(=O)c2c1C)CCC3	Sm TGR inh 11.2µM (no result: NS1 inh, AMA1-RON2 inh, Pf growth 96h, Pf growth 48h)
CCC(C)n1c(SCc2ccccc2)nc2ccsc2c1=O (centres undefined)	Pf growth 96h 4.15µM, Pf growth 48h inconclusive
Cc1cc(C)c(NC(=O)Cn2c(=O)n(Cc3ccco3)c(=O)c3ccccc32)c(C)c1	Pf growth 48h 13.1µM
Cc1cccc(C)c1NC(=O)NCCc1c[nH]c2ccccc12	none (no result: NS1 inh, AMA1-RON2 inh, Pf growth 96h, Pf growth 48h)
COc1cccc(CNC(=O)C(=O)NCC(c2ccco2)S(=O)(=O)c2ccccc2)c1 (centres undefined)	none (no result: NS1 inh, AMA1-RON2 inh, Pf growth 96h, Pf growth 48h)
Cc1ccc(C)c(-c2csc(N/N=C/c3ccco3)n2)c1	Pf growth 48h inconclusive (no result: NS1 inh)
Cc1ccc2c(=O)cc(C(=O)Nc3ccc(S(=O)(=O)N4CCCCC4)cc3)oc2c1	none (no result: NS1 inh, AMA1-RON2 inh, Pf growth 96h, Pf growth 48h)
CCCCNC(=O)C(c1ccc(OCC(=O)OC)c(C(=O)OC)c1)N(CCc1ccccc1)C(=O)CCCCCN1C(=O)NC(c2ccc(-c3ccccc3)cc2)C(C(=O)OCc2ccccc2)=C1C (centres undefined)	NS1 inh inconclusive, Pf growth 96h 2.1µM, Pf growth 48h 1.9µM (no result: AMA1-RON2 inh)
COc1ccc2c(c1OC)c(=O)n1c3ccc(OC(C)C(=O)NCCCN4CCOCC4)cc3c3ccnc2c31 (centres undefined)	Pf growth 96h 4.15µM, Pf growth 48h 3.7µM, Sm TGR inh inconclusive
O=C(CCS(=O)(=O)Cc1ccccc1F)N1CCc2ccccc2C1	none
Cc1ccc(C(CC(=O)NCC2(c3ccccc3)CCCC2)c2ccccc2)c(O)c1 (centres undefined)	none (no result: NS1 inh, AMA1-RON2 inh, Pf growth 96h, Pf growth 48h)
CN(C(=O)CC1C(=O)NCCN1CC(c1ccccc1)c1ccccc1)C(C1CC1)C1CC1 (centres undefined)	Pf growth 96h inconclusive, Pf growth 48h inconclusive, Sm TGR inh 45µM
Cc1cccc(C(=O)N2CCCC(N3CCN(c4cccc(Cl)c4)CC3)C2)n1 (centres undefined)	none
Cc1nc2nc(SCC(=O)N3CCOCC3)nn2c(C)c1Cc1c(F)cccc1Cl	Pf growth 48h 3.7µM
S=c1[nH]nc(-c2ccc(Cl)cc2)n1/N=C/C=C/c1ccco1	Sm TGR inh 40µM
O=Cc1ccc(-c2ccc(F)cc2)o1	Pf growth 96h inconclusive (no result: NS1 inh)
CCCCOC(=O)CSc1n[nH]c(=O)[nH]c1=O	Pf growth 96h 13.1µM (no result: Pf growth 48h)
COCCCN1CC(=O)N2C(c3cccc(OC)c3)c3[nH]c4ccccc4c3C[C@H]2C1=O (some centres undefined)	Pf growth 96h inconclusive, Pf growth 48h inconclusive
S=C(NC1CCCCC1)NN(c1ccccc1)c1ccccc1	Pf growth 96h 2.94µM, Pf growth 48h 11.7µM
COc1ccc(S(=O)(=O)c2cn(Cc3ccccc3)c3cc(N4CCCC4)c(F)cc3c2=O)cc1	none (no result: NS1 inh, AMA1-RON2 inh, Pf growth 96h, Pf growth 48h)
CCN1C(=O)N[C@@H](c2ccco2)C(C(C)=O)=C1C	none (no result: NS1 inh, Pf growth 96h, Pf growth 48h, Sm TGR inh)
CC(C)C(C)(C#N)NC(=O)CSc1nc2scc(-c3ccco3)c2c(=O)n1-c1ccccc1 (centres undefined)	Pf growth 96h inconclusive, Pf growth 48h 9.28µM, Sm TGR inh inconclusive
CCOc1cc(-c2c(C#N)c(N)nc3c2CCc2ccccc2-3)ccc1O	Pf growth 48h inconclusive

High-throughput results deposited in PubChem BioAssay by National Center for Advancing Translational Sciences (NCATS).
